SMILES strings stand for the structures. Screen size: about 65,000 compounds; about 370 (0.57%) were called active.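 The calls were made as follows: active = activation above the screen-wide mean activation plus 3 SD (cut at about 19% in these data); inactive = the rest.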 Shown is part of a subset that was picked to be rich in actives.

5-hydroxytryptamine receptor 1A (Homo sapiens), sequence (P08908 whole entry, looked up): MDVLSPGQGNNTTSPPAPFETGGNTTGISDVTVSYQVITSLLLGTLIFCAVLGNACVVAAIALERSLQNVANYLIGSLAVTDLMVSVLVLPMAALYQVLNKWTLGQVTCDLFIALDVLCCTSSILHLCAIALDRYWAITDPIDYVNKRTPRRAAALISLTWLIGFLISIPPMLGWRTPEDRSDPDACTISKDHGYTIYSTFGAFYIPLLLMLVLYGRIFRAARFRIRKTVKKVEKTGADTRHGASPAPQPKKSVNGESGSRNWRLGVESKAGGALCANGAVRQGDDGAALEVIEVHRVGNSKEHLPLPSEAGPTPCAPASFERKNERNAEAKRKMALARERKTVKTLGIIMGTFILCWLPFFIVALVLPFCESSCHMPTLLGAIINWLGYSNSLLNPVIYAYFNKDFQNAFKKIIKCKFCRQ

This experiment has as its target 5-hydroxytryptamine receptor 1A (Homo sapiens) (UniProt P08908). The experiment can be described thus: human 5-HT1a receptor agonists, primary screen, cell-based, CHO, Ga15 NFAT-bla reporter (AID 567).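 Also: 0% = DMSO wells and 100% = 5-CT at EC100.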 The conditions noted are these: CHO 5-HT1a Ga15 NFAT-bla reporter, FRET ratio; at 10 µM; active compounds read high; 0% basal, 100% maximal reference agonist.
As to `CCC(=O)c1ccc(OCC(O)CN2C(=O)NC(C)(C)C2=O)cc1` (configuration not stated), the activation is 80.3% (active).
Take `CCCc1nc(-c2ccccc2O)n(-c2ccccc2)n1`: the activation was -3.29% (inactive).
As for `CCCCOc1ccc(Cl)cc1CSc1nncn1N`, the activation is -1.4% (inactive).
In the case of `COc1ccc(C2C3=C(CC(C)(C)CC3=O)Oc3ncn4nc(-c5cccnc5)nc4c32)cc1OC` (configuration not stated) it was -3.54% (inactive).
Next, `C=CCNc1nnc(SCC(=O)N2CCCCC2)c2ccccc12`: 0.32% (inactive); `O=C(COc1ccc(S(=O)(=O)NCCc2ccccc2)cc1)N1CCCC1`: -3.17% (inactive); `c1cnn(-c2cc(N3CCOCC3)ncn2)c1`: 42% (active).
For the molecule `Cn1c(Cc2csc(N)n2)nnc1SC/C=C/c1ccccc1`, the activation was 0.48% (inactive).
As to `O=C(NC1CC2CCCC(C1)N2C(=O)N1CCCCC1)C1CCCCC1` (configuration not stated), the activation is 2.68% (inactive).
Next, `CC(C)CCNC(=O)C1CCCN(S(=O)(=O)c2ccc(F)cc2)C1` (configuration not stated): 0.42% (inactive).
With `CCCOC(=O)CC1C(=O)NCCN1Cc1ccc(F)cc1` (configuration not stated), the activation is 1.2% (inactive).
Next, `CCOC(=O)C1=C(C)NC(C)=C(C(=O)OCC)C1c1ccccn1`: -1.2% (inactive).
With `O=C(CN1CCN(c2ccccc2F)CC1)c1ccc2c(c1)OCO2`, the activation was -1.08% (inactive).
With `CCOC(=O)N1CCC(NC(=O)C(C)n2c3ccccc3c3cnn(C)c(=O)c32)CC1` (configuration not stated), the activation was -1.53% (inactive).
In the case of `O=C(c1ccc2c(c1)OCCO2)C1CCN(S(=O)(=O)c2cccc(F)c2)CC1` it was -3.42% (inactive); in that of `Cc1noc(NS(=O)(=O)c2ccc(NC(=O)C34CCC(CC3)C4)cc2)c1C`, 0.73% (inactive); in that of `CC(C)(C)OC(=O)c1c(N)n(CCCN2CCCC2=O)c2nc3ccccc3nc12`, 4.61% (inactive).
In the case of `N#Cc1cccc(CSc2nnc(CCCO)n2-c2ccccc2)c1`, the activation is 77% (active).
As for `CC(C)Cn1c(N)c(C(=O)NCc2cccs2)c2nc3ccccc3nc21`, the activation is 77.6% (active).
With `O=C(CN1CCOCC1)Nc1c(-c2ccccc2)c2cc(Br)ccc2[nH]c1=O`, the activation is -1.84% (inactive).
In the case of `Cc1ccc(C(=O)CS(C)(=O)=O)cc1` it was -5.39% (inactive); in that of `CSc1ccc(-c2c(C#N)c(N)nc3c2c(C)nn3-c2ccccc2)cc1`, 1.16% (inactive); in that of `Cc1cc(=O)cc(C)[nH]1`, -2.27% (inactive).
Next, `CCc1ccccc1N(CC(=O)N1CCN(c2ccccc2F)CC1)S(C)(=O)=O`: -1.54% (inactive); `Cn1nc(-c2ccc(Cl)cc2)c2cc(C(=O)NCc3ccco3)sc21`: -2.11% (inactive).
Next, `O=C(Nc1ccccc1N1CCN(c2ccccc2)CC1)c1cccc(F)c1`: 3.42% (inactive); `c1cc(-c2nn[nH]n2)ccc1CN1CCCCC1`: -2.19% (inactive); `COc1ccc(C)cc1NC(=O)CSc1nc(SC)ns1`: -0.56% (inactive).
As for `O=S(=O)(N1CCOCC1)N1CCN(c2ccccc2F)CC1`, the activation is -0.75% (inactive).
In the case of `CCOC(=O)c1c(C)[nH]c(C(=O)NCc2ccccc2OC)c1C`, the activation is -0.94% (inactive).
Next, `O=C(O)c1ccc(F)c(S(=O)(=O)Nc2ccccc2)c1`: 1% (inactive); `CN1C(=O)c2ccc(NC(=O)c3c(F)c(F)c(F)c(F)c3F)cc2C1=O`: -1.19% (inactive); `COc1cccc2c(C)c(C(=O)O)[nH]c12`: 1.98% (inactive).
`CC(C)(C)n1c(=O)[nH]c2c(c1=O)CCC2`: the activation is -0.19% (inactive).
Next, `COc1ccc(S(=O)(=O)N2CCC(C(=O)N3CCOCC3)CC2)cc1OC`: -2.94% (inactive).
Next, `C=CCSC1=C(C#N)C(c2cc(Br)c(O)c(OC)c2)CC(=O)N1` (configuration not stated): 1.53% (inactive); `CN(C)c1ccc(NC(=O)c2ccncc2)c2ccccc12`: -2.38% (inactive); `Cc1ccc(CNC(=O)C2CCCN(S(C)(=O)=O)C2)cc1` (configuration not stated): 0.44% (inactive).
Regarding `O=C1Nc2c(Br)cc(Br)cc2C1(O)N1CCOCC1` (configuration not stated), the activation was 0.9% (inactive).
Next, `CCOc1ccccc1C1C(C(=O)OC)=CN(C)C=C1C(=O)OC`: 20.1% (active).
Turning to `Cc1cc(NC(=O)Cn2nc(C(F)(F)F)c3c2CCCC3)no1`, the activation was -1.46% (inactive).
In the case of `Cc1cccc(NC(=O)C2CCCN2S(=O)(=O)c2ccc(F)cc2)c1C` (configuration not stated) it was 0.24% (inactive); in that of `CCCOC(=O)c1[nH]c2c(c1C)C(=O)CC(c1cc(OC)c(OC)c(OC)c1)C2` (configuration not stated), -1.49% (inactive); in that of `COc1cccc(OCC(O)CN2CCN(CCO)CC2)c1` (configuration not stated), 1% (inactive).
Regarding `CC1CCCN(c2ccc(C(=O)NCCc3ccccc3)cn2)C1` (configuration not stated), the activation is -0.9% (inactive).
In the case of `CC1(C)NC(=O)N(CCOc2cccc(Oc3ccccc3)c2)C1=O` it was -2.31% (inactive); in that of `O=C(CS(=O)(=O)c1cn(Cc2cccc(F)c2)c2ccccc12)N1CCCCC1`, 0.6% (inactive); in that of `CC(=O)Nc1ccc(S(=O)(=O)Nc2nc3n(n2)C(c2ccccc2)CC(=O)N3)cc1` (configuration not stated), -0.5% (inactive).
In the case of `COc1ccc(C(=O)Nc2ccc(S(=O)(=O)Nc3onc(C)c3C)cc2)cc1OC` it was -4.48% (inactive).
In the case of `CCOc1cc(C2C(C(=O)OC)=CN(C3CCCC3)C=C2C(=O)OC)cc(Br)c1O` it was 14.4% (inactive).
Consider `CNC(=O)c1nnn(-c2ccccc2)c1C(=O)NC`, for which the activation was -1.73% (inactive).
On to `c1cnc(NC2C3CC4CC(C3)CC2C4)nc1` (configuration not stated), for which the activation was -0.19% (inactive).
Next, `Cc1ccccc1CSCC(=O)NC(=O)NC(C)(C)C`: -1.47% (inactive); `CCOc1ccc(C2C(C(=O)NC)=C(C)Nc3nc4ccccc4n32)cc1OC` (configuration not stated): -2.74% (inactive); `CCn1nnc(NC(=O)c2c(OC)cccc2OC)n1`: 0.51% (inactive).
In the case of `Cc1ccc2nc(NC3=NCN(CCc4ccccc4)CN3)nc(C)c2c1` it was -1.7% (inactive); in that of `CN(C)S(=O)(=O)c1ccc(Oc2ccc(S(=O)(=O)N(C)C)cc2)cc1`, -1.45% (inactive); in that of `O=C(Nc1ccc(Cl)cn1)Nc1cccs1`, -4.12% (inactive).
`COc1ccc2c(c1OC)C(=O)OC2c1c(O)nc(SC)n(-c2ccccc2)c1=O` (configuration not stated): the activation is 1.4% (inactive).
As to `COc1ccc(O)c(C=Nc2cc(C)on2)c1`, the activation is -4.57% (inactive).
Next, `COc1cc2ccccc2cc1C(=O)Nc1ccc(S(=O)(=O)Nc2cc(C)on2)cc1`: 0.01% (inactive).
Next, `CCC12CN3CC(CC)(CN(C1)C31C(=O)N(C)c3ccc(C)cc31)C2=O` (configuration not stated): -2.01% (inactive); `Cc1noc(C)c1COC(=O)Cn1c(C)nc2ccccc21`: -2.62% (inactive).
Take `Cc1ccc(S(=O)(=O)C(C#N)c2nc3ccccc3nc2N2CCCC2)cc1C` (configuration not stated): the activation is 1.05% (inactive).
In the case of `COc1ccc(C(C(O)C(=O)c2c[nH]c3ccccc23)N2CCN(c3ccccc3)CC2)cc1` (configuration not stated), the activation was -3.45% (inactive).
As to `O=C(CN1C2CCC1CC(NC(=O)C1CC1)C2)NCc1ccccc1` (configuration not stated), the activation was 0.81% (inactive).
Next, `COc1cccc(Oc2ccc(N)cc2)c1`: -1.26% (inactive).
